High-throughput results (PubChem BioAssay)
Hits are enriched below; roughly 3.2% of the tested compounds scored in any of these assays.
PNC assembly inh: blocks assembly of the perinucleolar compartment; PC3M PTB-GFP, PNC prevalence imaging, 16 h; active compounds read low; activity change (PNC), negative = inhibition, % at 10 µM; actives 3.1% (n = 140,000); AID 2417;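 active = readout at or below -70, meaning at least 70% loss of cells showing the perinucleolar compartment, a nuclear body marking cancer cells; inconclusive = readout between -30 and a set limit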;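 note: plate controls were DMSO wells for no effect and camptothecin positive control wells for full effect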
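PC3M cells stably expressing PTB-GFP, 750–1000 cells/well, treated 16 h at 37 °C with compound (23 nl of library stock), in duplicate. After paraformaldehyde fixation and Hoechst stain, imaged at 20x; PNC prevalence scored by image analysis.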
ALOX12 inhib: inhibitors of human 12-lipoxygenase (ALOX12). purified 12-hLO, xylenol orange hydroperoxide absorbance. Potency, µM (series often up to 57.1 µM), without a hit: at the top dose activity change, negative = inhibition, most hits filed as inhibitors. actives 0.12% (n = 150,000). AID 1452; note: potency is the fitted concentration of half-maximal effect; nearly all actives have a fitted effect of over 55% in size
Target sequence (P18054 whole entry, looked up): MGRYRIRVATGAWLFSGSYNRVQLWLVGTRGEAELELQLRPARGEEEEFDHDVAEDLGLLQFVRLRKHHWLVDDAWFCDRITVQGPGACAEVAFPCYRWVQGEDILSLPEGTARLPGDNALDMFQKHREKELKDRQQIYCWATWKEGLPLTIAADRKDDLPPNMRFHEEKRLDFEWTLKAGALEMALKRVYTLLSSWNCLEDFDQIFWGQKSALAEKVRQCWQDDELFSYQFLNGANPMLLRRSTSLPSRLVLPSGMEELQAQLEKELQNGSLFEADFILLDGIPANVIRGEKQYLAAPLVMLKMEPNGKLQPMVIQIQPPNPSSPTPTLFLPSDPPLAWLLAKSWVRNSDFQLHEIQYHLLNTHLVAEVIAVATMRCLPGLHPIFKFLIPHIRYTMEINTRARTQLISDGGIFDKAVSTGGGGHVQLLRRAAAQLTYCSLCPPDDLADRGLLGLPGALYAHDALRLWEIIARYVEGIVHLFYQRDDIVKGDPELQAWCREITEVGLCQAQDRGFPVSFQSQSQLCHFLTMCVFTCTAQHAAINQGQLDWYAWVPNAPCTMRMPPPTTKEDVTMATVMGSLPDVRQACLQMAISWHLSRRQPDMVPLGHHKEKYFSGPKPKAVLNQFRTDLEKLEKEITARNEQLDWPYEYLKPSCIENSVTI
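Purified human 12hLO (150 nM), preincubated 15 min with compound, then 40 uM arachidonic acid for 30 min, room temperature, Hepes pH 7.0 with 0.01% Triton X-100. Hydroperoxide detected by ferrous iron/xylenol orange; 573/405 nm absorbance ratio gives reaction progress.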
ALOX15B inhib: inhibitors of human 15-lipoxygenase 2 (ALOX15B). O15296. purified 15hLO-2, xylenol orange hydroperoxide absorbance. Potency, µM (titrated, usually from 57.1 µM), without a hit: top-dose activity change, negative = inhibition, hits mostly inhibitors. actives 0.56% (n = 110,000); note: potency is the fitted concentration of half-maximal effect; nearly all actives have a fitted effect of over 60% in size
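Purified human 15hLO-2 (50 nM) preincubated 15 min with compound, then 45 uM arachidonic acid for 90 min at RT in 25 mM Hepes pH 7.5, 0.01% Triton X-100. Hydroperoxide detected by Fe-xylenol orange; 573/405 nm absorbance ratio.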
The depositor's hits bear a star; [ ] = remark or other dose. Unless noted, calls come from the whole dose curve; as a rule, active = well fitted curve in the direction sought with a large enough effect; inconclusive = small, poorly fitted or top-dose-only effect, or another doubt; inactive = no such curve, though single readings can be large; an effect the other way counts as inactive or inconclusive. Unless noted, % is set by controls: 0 for no effect and ±100 for the full control effect.

Screening COc1ccc(CCNC(=O)Cc2ccc(OCc3ccccc3)c(OC)c2[N+](=O)[O-])cc1OCc1ccccc1 returned PNC assembly inh -101*, ALOX12 inhib -9% and ALOX15B inhib -12%.
`CCN(CC)c1ccc(N=Cc2ccccc2[N+](=O)[O-])cc1` gave PNC assembly inh -99* and ALOX12 inhib -6%.
For COC(=O)c1ccc2c(c1)C(C)(C)C(/C=C/c1ccc(O)cc1)=[N+]2C the results were PNC assembly inh inconclusive, ALOX12 inhib -25% and ALOX15B inhib -16%[11.4 µM].
COc1ccc(NC(=O)/C(C#N)=C\c2cc(C)n(-c3ccc(Oc4ccc([N+](=O)[O-])cn4)cc3)c2C)cc1 was read as PNC assembly inh -5, ALOX12 inhib 9% and ALOX15B inhib -10%.
Screening COc1c2c(nc3occc13)C(CC=C(C)C)(OC)C(OC(C)=O)CC2 (stereo unspecified) returned PNC assembly inh -14 and ALOX12 inhib 1%.
For CCn1c(SCC(=O)N2CCN(c3ccccc3)CC2)nnc1-c1ccncc1 the results were PNC assembly inh -100* and ALOX12 inhib -1%.
`Nc1c(S(=O)(=O)O)cc(S(=O)(=O)O)c2ccc(N=Nc3ccccc3)c(O)c12` gave ALOX12 inhib -3%[11.4 µM] and ALOX15B inhib -2%[11.4 µM].
`Cc1ccc(C(=O)CSc2nc(C)cc(C)c2C(N)=O)cc1` gave PNC assembly inh -88*, ALOX12 inhib 0% and ALOX15B inhib 2%[11.4 µM].
`CCCCCCCCC(=O)Nc1cc(C)ccc1OC` gave PNC assembly inh -100* and ALOX12 inhib -1%.
`Cc1cccc(CNc2cc(-c3ccc(C(=O)N(C)C)cc3)ncn2)c1` gave ALOX12 inhib -3% and ALOX15B inhib -14%.
`CNc1ccnc(-c2c(C)noc2C)n1` gave ALOX12 inhib -3% and ALOX15B inhib 1%.
For Cc1cc(C)c(C(N)=O)c(SCC(=O)c2ccc(Cl)cc2)n1 the results were PNC assembly inh 33, ALOX12 inhib -13% and ALOX15B inhib -4%.
`CC(C)NC(=O)NC(=O)COC(=O)c1ccc(F)cc1F` gave PNC assembly inh 6 and ALOX12 inhib -3%.
COc1ccc(-c2c(O)c3c(OC)c4c(cc3oc2=O)OC(C)(C)C=C4)cc1 was read as ALOX12 inhib -12% and ALOX15B inhib -18%.
Screening COCCNC(=O)c1ccc(-n2c(=O)c(=O)[nH]c3ccccc32)cc1 returned ALOX12 inhib -6%.
Screening COc1ccc(-c2nc3cnc(Oc4ccccc4)nc3n(C3CC3)c2=O)cc1 returned ALOX12 inhib -2% and ALOX15B inhib 7%.
`COc1ccccc1NC(=S)NCCSc1ccc(Cl)cc1` gave PNC assembly inh 11 and ALOX12 inhib inconclusive.
`COC(=O)[C@H](CCCN=C(N)N)NC(=O)CCCc1c(-c2ccccc2)[nH]c2c(F)cc(F)cc12` gave ALOX12 inhib 1%[0.00818 µM] and ALOX15B inhib 53%[0.0915 µM].
COc1cccc(/C(C#N)=C/c2c(-c3ccc(Cl)cc3)nc3c(C)cccn23)c1 was read as PNC assembly inh -99*, ALOX12 inhib -3% and ALOX15B inhib 7%.
`CC(=O)NC1C(OCCOc2ccc(Cl)cc2Cl)OC(COC(C)=O)C(OC(C)=O)C1OC(C)=O` (stereo unspecified) gave PNC assembly inh 24, ALOX12 inhib -5% and ALOX15B inhib -2%.
CCCOc1ccc(NC(=O)C(=O)NCCCn2ccnc2)cc1 was read as PNC assembly inh 7 and ALOX12 inhib 1%.
CC(C)CN1CCCC2(CCN(C(=O)c3cccn3C)CC2)C1 was read as ALOX12 inhib -1% and ALOX15B inhib -1%.
`CCCS(=O)(=O)c1c(S(=O)(=O)CCC)c2c3ccccc3ccn2c1C(=O)OC` gave PNC assembly inh -105* and ALOX12 inhib -3%.
`Cc1cc(C2=NNC(=NC3CC3)SC2)c(C)n1Cc1ccco1` gave PNC assembly inh -27 and ALOX12 inhib -2%.
For N#CC1=C(N)C2=C(N3CCCCC3)CCCC2C1(C#N)C#N (stereo unspecified) the results were PNC assembly inh -6, ALOX12 inhib inconclusive and ALOX15B inhib inconclusive.
COc1ccccc1-c1noc(-c2ccco2)n1 was read as PNC assembly inh -118*, ALOX12 inhib -1% and ALOX15B inhib 5%[2.29 µM].
`Cc1ccc(C)c(N(CC(=O)NCCSCc2ccco2)S(C)(=O)=O)c1` gave PNC assembly inh 41, ALOX12 inhib -17% and ALOX15B inhib -3%.
